From PubChem BioAssay
RORg inh: qHTS for inhibitors of ROR gamma transcriptional activity; Nuclear receptor ROR-gamma (Mus musculus), P51450; Drosophila S2 Gal4-RORgamma UAS-luciferase reporter, 20 h; Potency, µM (highest dose often 53.6 µM), for the others: top-dose activity change, negative = inhibition, actives largely listed as inhibitors; 310,000 tested, 5.4% active; further: potency means the concentration at half of the fitted maximal effect; nearly all actives have a fitted effect of over 60% in size
Target sequence (P51450 whole entry, looked up, the tested form may be a part): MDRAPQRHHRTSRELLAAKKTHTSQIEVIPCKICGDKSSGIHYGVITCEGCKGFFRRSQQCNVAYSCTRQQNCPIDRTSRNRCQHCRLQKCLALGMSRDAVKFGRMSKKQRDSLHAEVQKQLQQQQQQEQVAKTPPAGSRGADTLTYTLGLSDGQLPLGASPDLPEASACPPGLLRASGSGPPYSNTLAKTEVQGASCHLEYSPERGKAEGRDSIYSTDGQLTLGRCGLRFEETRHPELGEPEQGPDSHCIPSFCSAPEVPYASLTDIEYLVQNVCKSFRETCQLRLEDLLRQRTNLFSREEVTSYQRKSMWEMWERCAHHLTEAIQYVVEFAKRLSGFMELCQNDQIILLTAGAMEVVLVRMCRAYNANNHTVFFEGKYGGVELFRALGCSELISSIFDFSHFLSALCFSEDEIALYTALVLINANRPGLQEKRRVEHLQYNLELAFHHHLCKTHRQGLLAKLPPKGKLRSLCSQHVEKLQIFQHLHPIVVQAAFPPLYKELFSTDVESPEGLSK
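Stably transfected Drosophila Schneider cells are the test system, with ROR gamma fused to Gal4 and luciferase under UAS control; luminescence is read after 20 hr of 700 uM copper sulfate induction at ambient temperature.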
VP16 counter: VP16 counterscreen qHTS for inhibitors of ROR gamma transcriptional activity; Drosophila S2 Gal4-VP16 UAS-luciferase, luminescence, 20 h; Potency, µM (top dose mostly 53.6 µM), for the others: at the top dose activity, negative = inhibition, actives largely listed as inhibitors; 310,000 tested, 3.5% active; AID 2546, 2010;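 further: Gal4-VP16 expression switched on by copper sulfate through the metallothionein promoter; potency means the concentration at half of the fitted maximal effect; nearly all actives have a fitted effect of over 50% in size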
LDHA block: qHTS assay for inhibitors of human lactate dehydrogenase | L-lactate dehydrogenase A chain (Homo sapiens), P00338 | purified LDHA, NADH/diaphorase-resazurin fluorescence; stronger effect = lower value | activity change, % (values are at about 110 or 230 µM) | 480,000 tested, 0.15% active; in the data active means activity change below about -30%; inconclusive means mostly about -25% to -30%;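 further: plate controls were DMSO wells for no effect and wells without enzyme for full effect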
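LDH5 2 nM; NADH 0.06 mM, pyruvate 0.2 mM; 200 mM Tris pH 7.4, EDTA, Tween-20; 5 min RT. Detection: diaphorase 0.133 mg/mL + resazurin 37 µM, fluorescence ex540/em590 at 0 and 20 min; normalized to enzyme-free and DMSO wells.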
IL-1B inflam inh: qHTS for Inhibitors of Inflammasome Signaling: IL-1-beta AlphaLISA Primary Screen. 360,000 tested, 4.7% active. AID 743279, 2014. activity change, % at 57.5 µM. THP-1 LPS/ATP IL-1B secretion, AlphaLISA, 16 h; stronger effect = lower value; in the data active means activity change below about -50%; inconclusive means mostly about -30% to -49%
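Secreted IL-1B measured by AlphaLISA bead assay after 16 h compound exposure of THP-1 cells; compounds (final up to 57.5 uM) added 1 h before LPS (250 ng/mL) and ATP (1.25 mM) stimulation; lower signal means less secretion.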
DT40 TDP1 CPT: qHTS for Inhibitors of human tyrosyl-DNA phosphodiesterase 1 (TDP1): qHTS in cells in presence of CPT. 420,000 tested, 12% active. chicken DT40 Tdp1-/-;hTDP1 cells + 20 nM CPT, ATP luminescence, 48 h. Potency, µM (series often up to 46.2 µM), inactives show at the top dose activity change, negative = growth inhibition, usual class: inhibitors; further: potency means the concentration at half of the fitted maximal effect; nearly all actives have a fitted effect of over 55% in size
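Chicken DT40 Tdp1-/- cells stably complemented with human TDP1 were seeded at 400 cells/well in medium containing 20 nM camptothecin, exposed to pin-transferred compounds, and grown at 37 °C for at least 48 hr. Viability was read as ATP luminescence.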
DT40 TDP1 no CPT: qHTS for Inhibitors of human tyrosyl-DNA phosphodiesterase 1 (TDP1): qHTS in cells in absence of CPT | DT40 Tdp1-/- hTDP1 cells, no CPT, ATP luminescence, 48 h | Potency, µM (top dose mostly 46.2 µM), inactives show top-dose activity change, negative = growth inhibition, usual class: inhibitors | 420,000 tested, 15% active | AID 686978, 2013; further: potency means the concentration at half of the fitted maximal effect; nearly all actives have a fitted effect of over 55% in size
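No-CPT arm: Tdp1-/-;hTDP1 DT40 cells (400/well) plus compounds, incubated ≥48 hr at 37 °C. Readout CellTiter-Glo luminescence.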
The depositor's hits bear a star; ? = inconclusive; / = no result shown; ! = not active in a repeat; [ ] = another dose, or the depositor's remark. A selection: hits, their analogues and other compounds. The true share with any hit is near 18%. Unless noted, the call rests on the fitted dose curve; in most records, active means well fitted curve in the direction sought with a large enough effect; inconclusive means small, poorly fitted or top-dose-only effect, or another doubt; inactive means no such curve, though single readings can be large; an effect the other way counts as inactive or inconclusive. Unless noted, on the % scale 0 is the no-effect control and ±100 the full control effect.

SMILES	RORg inh	VP16 counter	LDHA block	IL-1B inflam inh	DT40 TDP1 CPT	DT40 TDP1 no CPT
O=C(/C=C/c1c(Cl)cccc1Cl)c1ccc(OC(F)F)cc1OC(F)F	/	/	5.6	/	/	/
COC(=O)[C@@]12CCCN1[C@H](c1ccc(-c3ccc4c(c3)OCO4)cc1)[C@H]1C(=O)N(C)C(=O)[C@H]12	/	/	-0.2	8.0	?	?
CCOC(=O)/C(=C/C=C1\Sc2cc(OCC)c(OCC)cc2N1CC)C(C)=O	15.9%	1.1%	-4.2	-1.7	7.31µM*	4.61µM*
Cc1[nH]c2ccccc2c1C(=O)C(=O)NCC1CCC1	/	/	4.2	/	/	/
Cc1c(C(=O)N2CCCCC2)sc2nc(-c3ccc(F)cc3)cn12	/	/	-7.9	/	/	/
Cc1ccc(S(=O)(=O)N2CCCN(S(=O)(=O)c3ccc(C)c(C)c3)CC2)cc1C	-13.2%	9.9%	-3.3	0.0	23.1µM*	18.4µM*
CCOc1ccccc1C(=O)n1c(=O)oc2ccc(C(C)(C)C)cc21	/	/	-6.1	/	/	/
CC(C)CN(CC(C)C)C(=O)COC(=O)c1cc(=O)[nH]c2ccccc12	/	/	-15.7	/	/	/
CC(=O)c1cccc(NC(=O)CSc2nc3c(-c4ccccc4)c[nH]c3c(=O)n2C2CC2)c1	/	/	7.0	/	/	/
CCn1cc([N+](=O)[O-])c(C(=O)N2N=C(c3ccc(OC)cc3OC)CC2c2ccccc2O)n1 (stereo unspecified)	-18.2%	-9.8%	-4.5	-2.1	?	14.6µM*
CC(C)[C@H](NS(=O)(=O)c1ccc2c(c1)OCCO2)C(=O)OCC(=O)Nc1cc(Cl)ccc1Cl	8.1%	?	-6.2	30.3	?	29.1µM*
CCCC(=O)Nc1ccc(Sc2ccc([N+](=O)[O-])cc2)cc1	?	?	-6.8	?	2.31µM*	2.31µM*
CC(C)c1onc(C(=O)N(C)Cc2ccccc2)c1[N+](=O)[O-]	28.5%	?	-2.3	-1.5	14.4%	-12.7%
Cc1nn(-c2ccccc2)c(C)c1NC(=O)COc1ccc(F)cc1Cl	?	-3.8%	0.7	-4.3	23.1µM*	20.6µM*
CN1OC[C@@H]2CN[C@H](c3ccc(-c4cc5ccccc5o4)cc3)C[C@@H]21	/	/	-3.2	-9.8	16.4µM*	23.1µM*
CC1CCCN(C2=NC(=O)/C(=C/c3cn(-c4ccccc4)nc3-c3cccc(S(=O)(=O)N(C)C)c3)S2)C1 (stereo unspecified)	20.0%	-12.0%	-9.9	-17.3	16.4µM*	11.6µM*
Cc1nc(NCCC(C)C)sc1C(=O)Nc1ccccc1	/	/	-2.1	/	/	/
COc1cc(NC(=O)c2csc(N)n2)cc(C(=O)Nc2cccc(C(F)(F)F)c2)c1	5.6%	9.4%	-6.1	56.7	4.61µM*	2.91µM*
CCc1ccc(-n2c(Cc3ccccc3)n[nH]c2=S)cc1	2µM*	?	-9.0	8.7	?	?
Cc1cc(C(=O)Nc2cccc(NC(=O)c3ccco3)c2)ccc1[N+](=O)[O-]	?	0.0%	0.1	-79.0*	?	?
COc1ccc(CN(C)C(=O)c2cc(=O)[nH]c3ccccc23)c(OC)c1	/	/	-3.6	/	/	/
COc1ccc(C(=O)CSc2nc(C(C)(C)C)nc3ccccc23)cc1	7.2%	-6.7%	2.8	4.0	?	20.6µM*
Cc1ccc(CN2CCSc3ccc(C(=O)NCC(C)c4ccccc4)cc32)cc1 (stereo unspecified)	/	/	4.7	/	?	23.1µM*
CN1/C(=C\C=N\NC(=O)c2ccccc2Br)C(C)(C)c2ccccc21	0.794µM*	1.26µM*	-3.9	9.6	-26.4%	?
COc1cccc(Nc2ncc3nc(-c4ccccc4)c(=O)n(C[C@H]4CCCO4)c3n2)c1	8.9%	-28.1%	/	/	-3.6%	?
SMILES	RORg inh	VP16 counter	LDHA block	IL-1B inflam inh	DT40 TDP1 CPT	DT40 TDP1 no CPT
Cc1ccc(NC(=O)C(=O)Nc2ccc(C)cn2)nc1	16.9%	-15.7%[10 µM]	-1.1	-16.6	-14.3%	-10.1%
c1ccc(COc2ccc(CNCc3cccs3)cc2)cc1	?	15.8µM*	7.5	-7.9	?	13µM*
OCCC1CN(Cc2cccn2-c2ccccn2)CCN1C1CCCC1 (stereo unspecified)	-11.8%	-3.4%	-7.5	-13.2	31.4%	-5.7%
CCOc1cc(-c2nc(-c3ccccc3)c(-c3cc([N+](=O)[O-])ccc3C)[nH]2)ccc1O	?	-14.1%	-3.9	-14.4	?	23.1µM*
C=C1C[C@@H]2C[C@@H]2CN(S(=O)(=O)c2ccc(C)cc2)[C@@H]1COCc1ccccc1	/	/	1.9	3.3	8.2µM*	8.2µM*
Cc1ccc(NC(=O)Cc2n[nH]c(=O)c3ccccc23)cc1S(=O)(=O)N1CCCCCC1	/	/	-7.7	-8.7	?	16.4µM*
Cc1nonc1NC(=O)COc1ccc(C(C)(C)C)cc1	/	/	4.2	/	/	/
Cc1cc(-c2nn(-c3ccccc3)cc2/C=C2\SC(N)=NC2=O)ccc1OC(C)C	21.0%	-7.9%	-4.8	-8.4	?	?
CCOC(=O)c1ccc(NC(=O)c2ccc(OC(C)C)c(OC)c2)cc1	-3.3%	-12.8%	-3.3	-18.5	?	?
COc1ccc(C(C)=O)cc1CSc1nc(Nc2ccc(F)c(F)c2)c2ccccc2n1	/	/	0.2	/	?	23.1µM*
COC(=O)c1ccc2c(=O)n3nc(Nc4cc(OC)ccc4OC)sc3nc2c1	/	/	7.6	/	?	-17.0%
O=C(O)c1cc(-c2ccccn2)nc2ccc(F)cc12	/	/	0.3	/	/	/
C/C(=N\Nc1ccc(C(=O)O)cc1)c1nc2ccccc2n1C	-2.3%	-24.5%	/	/	/	/
Cc1c(Cl)cccc1NC(=O)C1CCN(c2ncnc3c2nc2n3CCCCC2)CC1	/	/	-2.5	/	?	-5.8%
O=C1CCC2=C1C1(CCCC1)N=C(Nc1nc3ccccc3o1)N2	/	/	-4.8	/	/	/
COc1ccccc1C(=O)Oc1c(Sc2ccccc2)c(C)nn1C(C)(C)C	/	/	4.5	/	?	14.6µM*
CCS(=O)(=O)NCC(c1cccnc1)N1CCN(c2ccccc2OC)CC1 (stereo unspecified)	-3.5%	3.3%	-2.9	-10.4	-14.4%	-15.0%
O=S(=O)(NCc1ccc(F)cc1)c1ccc(-c2cnc(C3CC3)o2)cc1	36.8%	-5.1%	-1.3	7.7	18.4µM*	10.3µM*!
Cc1ccccc1OCC(=O)N/N=C/c1ccncc1	6.8%	?	-5.1	21.0	1.7%	11.2%
COc1ccc(-c2cc3nc(C)cc(-c4ccc(OC)cc4)n3n2)cc1	7.9%	1.4%	-0.5	38.0	?	?
CCCNC(=O)c1ccc(Oc2nccnc2Sc2ccccc2)cc1	/	/	9.7	/	/	/
